Test results: PubChem BioAssay (NCATS)
Results filed as inconclusive are left out. Calls of active or inactive are those of the source. The call rests on the fitted dose curve; in most records, active means well fitted curve in the direction sought with a large enough effect; inconclusive means small, poorly fitted or top-dose-only effect, or another doubt; inactive means no such curve, though single readings can be large; an effect the other way counts as inactive or inconclusive. *1 amine or outer side, *2 acyl side, *3 side chain or, on linkers, in order; H or OH if unused. Where a SMILES comes first, the peptide text is derived from it. Bridges are numbered along the chain shown (N, C = ends). [ ]: non-standard residue; d: D form. The star is where a group is joined. ξ: configuration not given here. X10 = NC1=NCCC(C(N[*:1])C(=O)[*:2])N1; ΔAla(3-NHCONH2) = NC(=O)NC=C(N)C(=O)O; ξβ3hOrn = NCCCC(N)CC(=O)*; Dap = NC[CH](N)C(=O)O

Assays:
[1] = qHTS assay for measurement of the activity of small molecule inhibitors on Zika virus induced Caspase-3 activity in human iPSC derived neural progenitor cells (hNPCs) (AID 1224857); further: % of control where 0% means no effect; nearly all actives have a fitted effect of over 65% in size
Procedure, shortened: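 After overnight (16–20 h) culture at 350 cells/well, hNPCs get compound, then ZIKV 2 FFU/cell one hour later. Six hours on, Caspase-Glo 3/7 is added and luminescence measured.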

[2] = qHTS assay for measurement of the activity of small molecule inhibitors on Zika virus induced Caspase-3 activity in human astrocytoma cells (AID 1224859);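 further: plate controls were ZIKV-infected untreated cells for no effect and uninfected cells for full effect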
Procedure, shortened: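 Inhibition of Zika-induced caspase-3/7 activity: SNB-19 cells, 1 h compound pretreatment, ZIKV 2 FFU/cell for 6 h at 37 C, Caspase-Glo luminescence read-out.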

[3] = NS1 protein of Zika virus - qHTS assay to identify small molecule inhibitors in human HEK 293 cells (AID 1347053);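 further: series mostly up to about 46 µM; plate controls were infected untreated cells for no effect and uninfected cells for full effect; nearly all actives have a fitted effect of over 55% in size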
Procedure, shortened: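 HEK 293 cells pretreated with compound for 1 h, then infected with ZIKV MR766 (MOI 0.5) for 24 h at 37 C. NS1 detected by TR-FRET with two anti-NS1 antibodies; normalized to uninfected (0%) and infected (100%) wells.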

[4] = qHTS of pediatric cancer cell lines to identify multiple opportunities for drug repurposing: Primary screen for TC32 cells (AID 1347089); further: on the % scale 0 is the no-effect control and ±100 the full control effect; nearly all actives have a fitted effect of over 60% in size
Procedure, shortened: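 Luminescent ATP read-out (CellTiter-Glo) of metabolically active TC32 cells after 48 h exposure. Concentration-response curves came from 11-point (MIPE, 0.78 nM–46 µM) or 8-point (NPC, 0.59 nM–46 µM) primary titrations; follow-up used 11 points.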

[5] = qHTS of pediatric cancer cell lines to identify multiple opportunities for drug repurposing: Primary screen for DAOY cells (AID 1347090);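 further: series mostly up to about 46 µM; plate controls were DMSO for no effect and bortezomib for full effect; nearly all actives have a fitted effect of over 55% in size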
Procedure, shortened: (§1)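 Eight- or eleven-point concentration series, 48 h treatment at 37 degrees C in growth media; readout CellTiter-Glo luminescence. Potency and efficacy were taken from the concentration-response curves.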

[6] = qHTS of pediatric cancer cell lines to identify multiple opportunities for drug repurposing: Primary screen for SJ-GBM2 cells (AID 1347091);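 further: plate controls were DMSO neutral control for no effect and bortezomib for full effect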
Procedure, shortened: as §1

[7] = qHTS of pediatric cancer cell lines to identify multiple opportunities for drug repurposing: Primary screen for A673 cells (AID 1347092); further: on the % scale 0 is the no-effect control and ±100 the full control effect; nearly all actives have a fitted effect of over 45% in size
Procedure, shortened: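 Cell viability of A673 measured by CellTiter-Glo ATP luminescence after 48 hours compound exposure. Dilution series spanned 0.78 nM to 46 µM (MIPE, 11-point) or 0.59 nM to 46 µM (NPC, 8-point); bortezomib 2.3 uM positive control.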

[8] = qHTS of pediatric cancer cell lines to identify multiple opportunities for drug repurposing: Primary screen for SK-N-MC cells (AID 1347093);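 further: series mostly up to about 46 µM; plate controls were DMSO neutral control for no effect and bortezomib for full effect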
Procedure, shortened: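 Metabolically active cells were quantified by ATP-dependent luminescence (CellTiter-Glo, 15 min at room temperature) following 48 h treatment. Cells had been plated at 500-1,000 per well and settled for 5 h beforehand.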

[9] = qHTS of pediatric cancer cell lines to identify multiple opportunities for drug repurposing: Primary screen for BT-37 cells (AID 1347094);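 further: series mostly up to about 57 µM; plate controls were DMSO for no effect and bortezomib for full effect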
Procedure, shortened: (§2)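 Plated cells (500-1,000 per well, growth media) were allowed to settle for 5 hours, treated with compound dilutions for 48 hours, then lysed with CellTiter-Glo for 15 min at room temperature before luminescence reading.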

[10] = qHTS of pediatric cancer cell lines to identify multiple opportunities for drug repurposing: Primary screen for U-2 OS cells (AID 1347096);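 further: plate controls were DMSO wells for no effect and bortezomib positive control wells for full effect; nearly all actives have a fitted effect of over 50% in size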
Procedure, shortened: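 Cells (500-1,000/well) in growth media were settled 5 h at 37 degrees C, then given compounds for 48 h. Viability was read as CellTiter-Glo luminescence. Primary runs used MIPE at 11 points (0.78 nM-46 µM) and NPC at 8 points (0.59 nM-46 µM); follow-ups used 11 points.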

[11] = qHTS of pediatric cancer cell lines to identify multiple opportunities for drug repurposing: Primary screen for NB-EBc1 cells (AID 1347095);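 further: plate controls were DMSO neutral control for no effect and bortezomib for full effect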
Procedure, shortened: as §2

CC(C)CCCC(C)NCCC(C)C (stereo not given)
inactive: Potency [1] | outcome [2] | Potency [3] | Potency [4] | Potency [5] | Potency [6] | Potency [7] | Potency [8] | Potency [9] | Potency [10]

CCOC(=O)CN1CCCC1=O
inactive: Potency [1] | outcome [2] | Potency [3] | Potency [4] | Potency [5] | Potency [6] | Potency [7] | Potency [8] | Potency [9] | Potency [10]

c1ccc2c(c1)CCc1ccccc1N2
inactive: Potency [1] | outcome [2] | Potency [3] | Potency [4] | Potency [5] | Potency [6] | Potency [7] | Potency [8] | Potency [9] | Potency [11] | Potency [10]

COC(=O)c1cc(S(N)(=O)=O)ccc1OC
inactive: Potency [1] | outcome [2] | Potency [3] | Potency [4] | Potency [5] | Potency [6] | Potency [7] | Potency [8] | Potency [11] | Potency [10]

CN(C)CCN(Cc1ccsc1)c1ccccn1
inactive: Potency [1] | outcome [2] | Potency [3] | Potency [4] | Potency [5] | Potency [6] | Potency [7] | Potency [8] | Potency [9] | Potency [10]

O=C(O)CCCC[P+](c1ccccc1)(c1ccccc1)c1ccccc1
inactive: Potency [1] | outcome [2] | Potency [3] | Potency [4] | Potency [5] | Potency [6] | Potency [7] | Potency [8] | Potency [9] | Potency [11] | Potency [10]

CCc1cccc2c(CCO)c[nH]c12
inactive: Potency [1] | outcome [2] | Potency [3] | Potency [4] | Potency [5] | Potency [6] | Potency [7] | Potency [8] | Potency [11] | Potency [10]

NCC[C@H](O)C(=O)N[C@@H]1C[C@H](N)[C@@H](O[C@H]2O[C@H](CN)[C@@H](O)[C@H](O)[C@@H]2O)[C@H](O)[C@@H]1O[C@H]1O[C@H](CO)[C@@H](O)[C@H](N)[C@@H]1O
inactive: activity change, negative = inhibition [1] -1.8% [at 0.568 µM] | activity change, negative = inhibition [2] 13.4% [at 0.568 µM] | activity change, negative = inhibition [3] -0.409% [at 0.593 µM] | activity change, negative = cytotoxic [4] 10.2% [at 0.594 µM] | activity change, negative = cytotoxic [5] 11.4% [at 0.597 µM] | activity change, negative = cytotoxic [6] 26.2% [at 0.597 µM] | activity change, negative = cytotoxic [7] -3.3% [at 0.597 µM] | activity change, negative = cytotoxic [8] -10.7% [at 0.597 µM] | activity change, negative = cytotoxic [11] 17.9% [at 0.597 µM] | activity change, negative = cytotoxic [10] 14.2% [at 0.597 µM]

CNC(=O)c1cnn(-c2nc(N)c3ncn([C@@H]4O[C@H](CO)[C@@H](O)[C@H]4O)c3n2)c1
inactive: Potency [1] | outcome [2] | Potency [3] | Potency [4] | Potency [5] | Potency [6] | Potency [7] | Potency [8] | Potency [9] | Potency [11] | Potency [10]

CC(=O)N[C@@H](CO)C(=O)N[C@@H](CC(=O)O)C(=O)N[C@@H](CCCCN)C(=O)N1CCC[C@H]1C(=O)O (Ac-SDKP-OH)
inactive: Potency [1] | outcome [2] | Potency [3] | Potency [4] | Potency [5] | Potency [6] | Potency [7] | Potency [8] | Potency [9] | Potency [11] | Potency [10]

Nc1ccc(C(=O)OCC(O)CO)cc1 (stereo not given)
inactive: Potency [1] | outcome [2] | Potency [3] | Potency [4] | Potency [5] | Potency [6] | Potency [7] | Potency [9] | Potency [11] | Potency [10]

O=C(CCOCCOCCOCCOCCC(=O)Nc1c(I)cc(I)c(C(=O)O)c1I)Nc1c(I)cc(I)c(C(=O)O)c1I
inactive: Potency [1] | outcome [2] | Potency [3] | Potency [4] | Potency [5] | Potency [6] | Potency [7] | Potency [8] | Potency [9] | Potency [11] | Potency [10]

CC(=O)OC[C@H]1O[C@@H](OC(C)=O)[C@H](OC(C)=O)[C@@H]1OC(C)=O
inactive: Potency [1] | outcome [2] | Potency [3] | Potency [4] | Potency [5] | Potency [6] | Potency [7] | Potency [8] | Potency [9] | Potency [10]

O=C1Nc2ccccc2C1(c1ccc(O)cc1)c1ccc(O)cc1
inactive: Potency [1] | outcome [2] | Potency [3] | Potency [4] | Potency [5] | Potency [6] | Potency [7] | Potency [9] | Potency [11]

CCS(=O)(=O)c1ccc(OC)c(C(=O)OC)c1
inactive: Potency [1] | outcome [2] | Potency [3] | Potency [4] | Potency [5] | Potency [6] | Potency [7] | Potency [8] | Potency [9] | Potency [11] | Potency [10]

Cc1[nH]cnc1-c1ccc(Cl)cc1
inactive: Potency [1] | outcome [2] | Potency [3] | Potency [4] | Potency [5] | Potency [6] | Potency [7] | Potency [8] | Potency [11] | Potency [10]

CC(C)(C)CC(=O)OCC(=O)[C@@]1(O)CC[C@H]2[C@@H]3CCC4=CC(=O)C=C[C@]4(C)[C@H]3[C@@H](O)C[C@@]21C
inactive: Potency [1] | outcome [2] | Potency [3] | Potency [4] | Potency [5] | Potency [6] | Potency [7] | Potency [8] | Potency [9] | Potency [10]

NCCCC(N)CC(=O)NCC1NC(=O)C(CO)NC(=O)C(N)CNC(=O)C(C2CCN=C(N)N2)NC(=O)C(=CNC(N)=O)NC1=O (stereo not drawn) (H-[Dap]S[Dap](ξβ3hOrn)[ΔAla(3-NHCONH2)][X10]; lactam 1-C; configuration not given here)
inactive: activity change, negative = inhibition [1] 2.09% [at 0.568 µM] | activity change, negative = inhibition [2] -8.34% [at 0.568 µM] | activity change, negative = inhibition [3] 1.27% [at 0.593 µM] | activity change, negative = cytotoxic [4] 5.9% [at 0.594 µM] | activity change, negative = cytotoxic [5] 6.38% [at 0.597 µM] | activity change, negative = cytotoxic [6] 34.8% [at 0.597 µM] | activity change, negative = cytotoxic [7] -4.68% [at 0.597 µM] | activity change, negative = cytotoxic [8] -13.5% [at 0.597 µM] | activity change, negative = cytotoxic [9] 18% [at 0.745 µM] | activity change, negative = cytotoxic [11] 29.4% [at 0.597 µM] | activity change, negative = cytotoxic [10] 13.6% [at 0.597 µM]

CCOC(=O)c1ccc(O)c(O)c1
inactive: Potency [1] | outcome [2] | Potency [3] | Potency [4] | Potency [5] | Potency [6] | Potency [7] | Potency [9] | Potency [10]

CCCC(=O)Nc1ccc(O)c(C(C)=O)c1
inactive: Potency [1] | outcome [2] | Potency [3] | Potency [4] | Potency [5] | Potency [6] | Potency [8] | Potency [9] | Potency [11] | Potency [10]
